Some of the results follow. The hit rate among all sequences tested is not known here.
B1: HC2041 (peptide)
chain: CAVVNCSMSYAGNASASA
B2: FS-382 (peptide)
chain: CATAARRLRDAGNASASA
B3: FS-878 (peptide)
chain: CATARRHGRDAGNASASA
B4: FS-397 (peptide)
chain: CAAPGRDGRDAGNASASA
B5: HC905 (peptide)
chain: CAGRTGRGKPAGNASASA
B6: FS-536 (peptide)
chain: CAHKSRKERRAGNASASA
B7: FS-2266 (peptide)
chain: CARKKRIKRRAGNASASA
B8: FS-1449 (peptide)
chain: CADSSRIKRRAGNASASA
B9: FS-2214 (peptide)
chain: CARKKRLENRAGNASASA
B10: FS-756 (peptide)
chain: CADISRIKRGAGNASASA
B11: HC1988 (peptide)
chain: CAWVCCSMSYAGNASASA
B12: FS-3018 (peptide)
chain: CARPLRGVSGAGNASASA
B13: HC533 (peptide)
chain: CAEAALENLVAGNASASA
B14: FS-2989 (peptide)
chain: CARLKRAVWIAGNASASA
B15: FS-2042 (peptide)
chain: CARLDRHVFIAGNASASA
B16: FS-2276 (peptide)
chain: CARLKRHPEEAGNASASA
B17: FS-1963 (peptide)
chain: CARLKRTNGNAGNASASA
B18: FS-2704 (peptide)
chain: CARLKRAVSEAGNASASA
B19: FS-1740 (peptide)
chain: CARLKKIKDDAGNASASA
B20: FS-2570 (peptide)
chain: CARLKRIVFDAGNASASA
B21: FS-2221 (peptide)
chain: CARLKRVVPDAGNASASA
B22: FS-2709 (peptide)
chain: CARLKRRQEEAGNASASA
B23: HC2217 (peptide)
chain: CAEVVTSSWVAGNASASA
B24: HC1841 (peptide)
chain: CANTPCSGSWAGNASASA
B25: HC1756 (peptide)
chain: CAMEECSQGLAGNASASA
B26: HC1920 (peptide)
chain: CATTPCSGCWAGNASASA
B27: HC84 (peptide)
chain: CAVVCLSMSYAGNASASA

Biological target: furin, P09958
Assay: furin cleavage Z-score vs untreated control; higher = more cleavage, active = 3.5 or more, inactive = 1 or less, 8 variable residues between constant flanks
Procedure, shortened: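 Furin-free reactions served as the baseline for the cleavage Z-score, which is the log read count lowess-adjusted and scaled by median absolute deviation. Counts came from released DNA, adapter-tagged by PCR and sequenced. Purified furin had cut 8-mer peptides fused to a cDNA oligonucleotide on magnetic beads during 7.5, 15 or 30 min at 1:10 enzyme:substrate.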
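Further: purified furin at 1:10 enzyme:substrate in 50 mM HEPES pH 7.5.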

Chain of furin, P09958 (P09958 whole entry): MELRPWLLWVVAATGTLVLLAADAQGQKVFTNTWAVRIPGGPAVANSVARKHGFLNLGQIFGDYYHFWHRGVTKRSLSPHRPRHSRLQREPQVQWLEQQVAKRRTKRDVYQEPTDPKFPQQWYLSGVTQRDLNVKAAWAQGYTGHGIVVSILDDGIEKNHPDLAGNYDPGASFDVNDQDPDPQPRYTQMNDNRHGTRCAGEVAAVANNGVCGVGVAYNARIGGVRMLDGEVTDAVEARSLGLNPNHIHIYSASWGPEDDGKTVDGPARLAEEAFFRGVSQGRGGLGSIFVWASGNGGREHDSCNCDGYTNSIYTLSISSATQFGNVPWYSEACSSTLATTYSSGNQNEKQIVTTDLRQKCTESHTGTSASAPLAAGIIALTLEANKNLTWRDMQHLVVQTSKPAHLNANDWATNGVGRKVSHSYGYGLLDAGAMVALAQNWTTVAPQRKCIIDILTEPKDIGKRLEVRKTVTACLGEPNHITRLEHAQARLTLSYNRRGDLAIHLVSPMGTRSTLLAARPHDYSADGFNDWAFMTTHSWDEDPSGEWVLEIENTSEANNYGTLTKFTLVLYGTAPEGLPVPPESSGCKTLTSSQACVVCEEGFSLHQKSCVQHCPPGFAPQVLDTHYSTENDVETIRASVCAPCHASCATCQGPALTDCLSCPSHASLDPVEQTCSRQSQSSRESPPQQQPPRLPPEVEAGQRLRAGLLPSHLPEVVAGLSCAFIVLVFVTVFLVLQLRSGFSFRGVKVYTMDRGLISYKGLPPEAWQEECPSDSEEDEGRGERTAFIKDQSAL

Sequence	furin cleavage Z-score (7.5 min)	furin cleavage Z-score (15 min)	furin cleavage Z-score (30 min)
B1	0.601 (inactive)	1.6	-0.0752 (inactive)
B2	1.54	3.67 (active)	3.74 (active)
B3	6.42 (active)	7.12 (active)	6.27 (active)
B4	-0.000356 (inactive)	-1.26 (inactive)	-0.555 (inactive)
B5	-1.05 (inactive)	-0.843 (inactive)	-1.55 (inactive)
B6	1.88	4.97 (active)	3.69 (active)
B7	13.1 (active)	14.5 (active)	11.5 (active)
B8	8.08 (active)	10.6 (active)	8.94 (active)
B9	1.32	0.582 (inactive)	0.84 (inactive)
B10	2.64	4.17 (active)	2.27
B11	0.172 (inactive)	0.44 (inactive)	1.05
B12	-0.934 (inactive)	-0.697 (inactive)	-0.66 (inactive)
B13	-0.446 (inactive)	-0.46 (inactive)	-1.1 (inactive)
B14	5.97 (active)	7.83 (active)	8.13 (active)
B15	-0.675 (inactive)	-1.39 (inactive)	-0.0693 (inactive)
B16	1.2	3.98 (active)	3.45
B17	0.424 (inactive)	2.26	1.1
B18	8.88 (active)	10.6 (active)	7.25 (active)
B19	-0.946 (inactive)	-0.774 (inactive)	-1.39 (inactive)
B20	0.11 (inactive)	0.63 (inactive)	1.98
B21	3.21	5.12 (active)	6 (active)
B22	-0.805 (inactive)	0.691 (inactive)	1.04
B23	0.949 (inactive)	3.4	-0.0256 (inactive)
B24	-0.658 (inactive)	-0.9 (inactive)	-0.678 (inactive)
B25	0.411 (inactive)	1.43	1.65
B26	-0.899 (inactive)	-0.942 (inactive)	-0.88 (inactive)
B27	0.288 (inactive)	-0.622 (inactive)	-0.642 (inactive)

Source: the supplement of paper PMC3545927
